Measured values as given in PubChem BioAssay AID1159580 (chemical genetic matrix, 2015).
Where “and” joins values, the source holds several entries; their conditions need not be identical. Identical values can stand only once. The campaign covered roughly 5,500 compounds. About 2,000 (36%) were called active. Roughly 18% stayed inconclusive and do not appear here. Rule as the data show it: active = normalized growth mostly below about 0.91 (no sharp cut-off); inconclusive = no clear call, values can overlap the other calls; inactive = mostly above about 0.92. Some of the results follow.

Assay: chemical genetic growth profiling, strain panel (AID 1159580);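 also: tested at 20 µM; growth read once vehicle control cultures reached saturation at 30 °C; 1 = growth at the plate median or of vehicle wells; lower values mean less growth of the strain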
Details: S. cerevisiae deletion strains, growth OD

Measured: normalized growth

O=C(OCc1ccccc1)c1ccccc1
active: locus YDR137W, strain rgp1, stronger effect = lower value 0.714 | locus YDR502C, strain sam2, stronger effect = lower value 0.918 | locus YER155C, strain BEM2 (second series), stronger effect = lower value 0.716 | locus YHR013C, strain ard1, stronger effect = lower value 1.31 [resistant] | locus YHR142W, strain chs7, stronger effect = lower value 0.828
0.789 (active) and 0.886 (inactive): locus YJL095W, strain BCK1, stronger effect = lower value
inactive: locus YAL021C, strain ccr4, stronger effect = lower value 1.02 | locus YAL026C, strain drs2, stronger effect = lower value 0.93 | locus YAL030W, strain snc1, stronger effect = lower value 0.967 | locus YBL061C, strain skt5, stronger effect = lower value 0.966 | locus YBR009C, strain hhf1, stronger effect = lower value 0.954 | locus YBR021W, strain FUR4, stronger effect = lower value 1 | locus YBR023C, strain chs3, stronger effect = lower value 0.942 | locus YBR171W, strain sec66, stronger effect = lower value 0.927 | locus YBR229C, strain ROT2, stronger effect = lower value 0.994 | locus YBR231C, strain swc5, stronger effect = lower value 0.995 | locus YBR279W, strain paf1, stronger effect = lower value 0.979 | locus YCL011C, strain gbp2, stronger effect = lower value 0.978 | locus YCL016C, strain dcc1, stronger effect = lower value 0.947 | locus YCL029C, strain bik1, stronger effect = lower value 0.969 | locus YCL061C, strain MRC1, stronger effect = lower value 0.958 | locus YCL069W, strain vba3, stronger effect = lower value 0.966 | locus YCR088W, strain abp1, stronger effect = lower value 0.946 | locus YDL005C, strain med2, stronger effect = lower value 0.981 | locus YDL035C, strain GPR1, stronger effect = lower value 0.961 | locus YDL040C, strain nat1, stronger effect = lower value 0.978 | locus YDL074C, strain BRE1, stronger effect = lower value 0.95 | locus YDL101C, strain DUN1, stronger effect = lower value 0.939 | locus YDL134C, strain PPH21, stronger effect = lower value 0.926 | locus YDL185W, strain tfp1, stronger effect = lower value 0.986 | locus YDL192W, strain arf1, stronger effect = lower value 0.973 | locus YDR001C, strain nth1, stronger effect = lower value 0.943 | locus YDR069C, strain doa4, stronger effect = lower value 1.01 | locus YDR101C, strain arx1, stronger effect = lower value 0.96 | locus YDR159W, strain sac3, stronger effect = lower value 0.951 | locus YDR162C, strain NBP2, stronger effect = lower value 0.941 | locus YDR195W, strain ref2 1.02 | locus YDR297W, strain sur2, stronger effect = lower value 0.961 | locus YDR318W, strain mcm21, stronger effect = lower value 0.948 | locus YDR334W, strain swr1, stronger effect = lower value 0.977 | locus YDR335W, strain msn5, stronger effect = lower value 0.95 | locus YDR388W, stronger effect = lower value 0.97 | locus YDR392W, strain spt3, stronger effect = lower value 0.764 | locus YEL003W, strain gim4, stronger effect = lower value 0.959 | locus YEL037C, strain rad23, stronger effect = lower value 0.97 | locus YEL061C, strain CIN8 (second series), stronger effect = lower value 0.925 | locus YEL061C, strain CIN8, stronger effect = lower value 0.988 | locus YER015W, strain faa2, stronger effect = lower value 0.966 | locus YER016W, strain bim1, stronger effect = lower value 0.973 | locus YER110C, stronger effect = lower value 0.975 | locus YER111C, strain swi4, stronger effect = lower value 0.957 | locus YER155C, strain BEM2, stronger effect = lower value 0.98 | locus YER167W, strain BCK2, stronger effect = lower value 0.942 | locus YFR010W, strain ubp6, stronger effect = lower value 1.01 | locus YGL078C, strain dbp3, stronger effect = lower value 0.943 | locus YGL086W, strain mad1, stronger effect = lower value 0.959 | locus YGL167C, strain pmr1, stronger effect = lower value 0.965 | locus YGL173C, strain kem1, stronger effect = lower value 0.927 | locus YGL227W, strain vid30, stronger effect = lower value 0.96 | locus YGL240W, strain doc1, stronger effect = lower value 0.968 | locus YGL248W, strain PDE1, stronger effect = lower value 0.944 | locus YGL253W, strain hxk2, stronger effect = lower value 0.972 | locus YGR135W, strain pre9, stronger effect = lower value 0.949 | locus YGR229C, strain SMI1, stronger effect = lower value 0.852 | locus YGR252W, strain gcn5, stronger effect = lower value 0.923 | locus YHR027C, strain rpn1, stronger effect = lower value 0.979 | locus YHR030C, strain SLT2, stronger effect = lower value 0.953 and 0.899 | locus YHR079C, strain IRE1 (second series), stronger effect = lower value 0.969 | locus YHR079C, strain IRE1, stronger effect = lower value 0.902 | locus YHR094C, strain hxt1, stronger effect = lower value 0.967 | locus YHR129C, strain ARP1, stronger effect = lower value 0.976 | locus YHR200W, strain rpn10, stronger effect = lower value 0.979 | locus YIL066C, strain RNR3, stronger effect = lower value 0.942 | locus YIL073C, strain SPO22, stronger effect = lower value 0.924 | locus YIL125W, strain kgd1, stronger effect = lower value 0.95 | locus YIR030C, strain dcg1, stronger effect = lower value 0.972 | locus YJL092W, strain hpr5, stronger effect = lower value 0.936 | locus YJL095W, strain BCK1 (second series), stronger effect = lower value 0.959 | locus YJL115W, strain asf1, stronger effect = lower value 0.959 | locus YJL129C, strain trk1, stronger effect = lower value 0.933 | locus YJL134W, strain LCB3, stronger effect = lower value 0.988 | locus YJL154C, strain vps35, stronger effect = lower value 0.96 | locus YJL164C, strain tpk1, stronger effect = lower value 0.922 | locus YJL166W, strain qcr8, stronger effect = lower value 0.941 | locus YJL168C, strain set2, stronger effect = lower value 0.979 | locus YJL187C, strain SWE1 (second series), stronger effect = lower value 0.973 | locus YJL187C, strain SWE1, stronger effect = lower value 0.966 | locus YJR043C, strain POL32, stronger effect = lower value 0.955 | locus YJR066W, strain TOR1, stronger effect = lower value 0.906
